# Laboratory results published in PubChem BioAssay (NCATS).
# Inconclusive results are not listed. Entries that show only a call come without a potency. Unmarked numbers belong to inactive results. Active and inactive are the calls of the source. Calls follow the shape of the dose curve; as a rule, active = well fitted curve in the direction sought with a large enough effect; inconclusive = small, poorly fitted or top-dose-only effect, or another doubt; inactive = no such curve, though single readings can be large; an effect the other way counts as inactive or inconclusive.
# Legend:
# C33A = assay: Primary qHTS to identify gynecologic anti-cancer compounds using libraries of approved drugs and bioactive compounds (AID 1345084); conditions: Gynecologic cancer cell panel viability, ATPlite luminescence, 48 h; series mostly up to 57.5 µM; also: nearly all actives have a fitted effect of over 55% in size
# Procedure, shortened: (§1)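 Cells, 1,000 per well, were allowed to settle for 16 h at 37 C before compound addition. Five concentrations were tested for 48 h, and viability was read by ATPlite luminescence after 15 min at room temperature.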
# CAOV3 = assay: as above; conditions: Gynecologic cancer cell panel viability, ATPlite luminescence, 48 h; series mostly up to 57.5 µM
# Procedure, shortened: as §1
# CASKI = assay: as above; conditions: Gynecologic cancer cell panel viability, ATPlite luminescence, 48 h; series mostly up to 57.5 µM
# Procedure, shortened: as §1
# Es-2 = assay: as above; conditions: Gynecologic cancer cell panel viability, ATPlite luminescence, 48 h; series mostly up to 57.5 µM
# Procedure, shortened: as §1
# HeLa = assay: as above; conditions: Gynecologic cancer cell panel viability, ATPlite luminescence, 48 h; series mostly up to 57.5 µM
# Procedure, shortened: as §1
# Hek293T = assay: as above; conditions: Gynecologic cancer cell panel viability, ATPlite luminescence, 48 h, control line for the selectivity index; series mostly up to 57.5 µM
# Procedure, shortened: as §1
# OV90 = assay: as above; conditions: Gynecologic cancer cell panel viability, ATPlite luminescence, 48 h; series mostly up to 57.5 µM
# Procedure, shortened: as §1
# MKL-2 = assay: qHTS assay to identify novel small-molecules to repurpose for Merkel cell carcinoma treatment (AID 1296009); conditions: MCC and control cell lines, CellTiter-Glo viability, 72 h; series mostly up to 46 µM; also: nearly all actives have a fitted effect of over 60% in size
# Procedure, shortened: (§2)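 Dose-response viability screen; 72 hr exposure at 37 degree celsius; CellTiter-Glo added, 10 min room temperature, luminescence read; RLUs scaled between no-cell and DMSO wells.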
# JEG-3 = assay: Primary qHTS to identify gynecologic anti-cancer compounds using libraries of approved drugs and bioactive compounds (AID 1345084); conditions: Gynecologic cancer cell panel viability, ATPlite luminescence, 48 h; series mostly up to 57.5 µM; also: nearly all actives have a fitted effect of over 55% in size
# Procedure, shortened: as §1
# MCC-26 = assay: qHTS assay to identify novel small-molecules to repurpose for Merkel cell carcinoma treatment (AID 1296009); conditions: MCC and control cell lines, CellTiter-Glo viability, 72 h; series mostly up to 46 µM; also: nearly all actives have a fitted effect of over 60% in size
# Procedure, shortened: as §2
# MKL-1 = assay: as above; conditions: MCC and control cell lines, CellTiter-Glo viability, 72 h; series mostly up to 46 µM
# Procedure, shortened: as §2
# UISO = assay: as above; conditions: MCC and control cell lines, CellTiter-Glo viability, 72 h; series mostly up to 46 µM
# Procedure, shortened: as §2
# WaGa = assay: as above; conditions: MCC and control cell lines, CellTiter-Glo viability, 72 h; series mostly up to 46 µM
# Procedure, shortened: as §2
# PA-1 = assay: Primary qHTS to identify gynecologic anti-cancer compounds using libraries of approved drugs and bioactive compounds (AID 1345084); conditions: Gynecologic cancer cell panel viability, ATPlite luminescence, 48 h; series mostly up to 57.5 µM; also: nearly all actives have a fitted effect of over 55% in size
# Procedure, shortened: as §1
# SKOV3 = assay: as above; conditions: Gynecologic cancer cell panel viability, ATPlite luminescence, 48 h; series mostly up to 57.5 µM
# Procedure, shortened: as §1
# MCC-13 = assay: qHTS assay to identify novel small-molecules to repurpose for Merkel cell carcinoma treatment (AID 1296009); conditions: MCC and control cell lines, CellTiter-Glo viability, 72 h; series mostly up to 46 µM; also: nearly all actives have a fitted effect of over 60% in size
# Procedure, shortened: as §2
# Potency is read from the fitted curve at half-maximal effect.
smiles,measurement,setting,value
CC[N+]1(CC)CCC(=C(c2ccccc2)c2ccccc2)C1C (configuration not stated),Potency,C33A,inactive
same,Potency,CAOV3,inactive
same,Potency,CASKI,inactive
same,Potency,Es-2,inactive
same,Potency,HeLa,inactive
same,Potency,Hek293T,inactive
same,Potency,OV90,inactive
CC(NCCC(c1ccccc1)c1ccccc1)c1ccccc1 (configuration not stated),Potency,MKL-2,11.9 µM (active)
same,Potency,Es-2,inactive
same,Potency,HeLa,inactive
same,Potency,Hek293T,inactive
same,Potency,JEG-3,inactive
same,Potency,OV90,28.2 µM (active)
CCOC(=O)C1=C(C)NC(C)=C(C(=O)OCC)C1c1ccccc1/C=C/C(=O)OC(C)(C)C,Potency,MCC-26,inactive
same,Potency,MKL-1,26.6 µM (active)
same,Potency,MKL-2,21.1 µM (active)
same,Potency,UISO,26.6 µM (active)
same,Potency,WaGa,23.7 µM (active)
same,Potency,Es-2,inactive
same,Potency,HeLa,inactive
same,Potency,Hek293T,inactive
same,Potency,JEG-3,inactive
same,Potency,OV90,inactive
same,Potency,PA-1,inactive
Nc1ccc(O)cc1,Potency,C33A,inactive
same,Potency,CAOV3,inactive
same,Potency,CASKI,inactive
same,Potency,Es-2,inactive
same,Potency,Hek293T,inactive
same,Potency,JEG-3,inactive
same,Potency,OV90,inactive
same,Potency,PA-1,inactive
same,Potency,SKOV3,inactive
O=C1[C@@H]2[C@H]3CC[C@H](C3)[C@@H]2C(=O)N1CCCCN1CCN(c2ncccn2)CC1,Potency,C33A,inactive
same,Potency,CAOV3,inactive
same,Potency,CASKI,inactive
same,Potency,Es-2,inactive
same,Potency,HeLa,inactive
same,Potency,Hek293T,inactive
same,Potency,JEG-3,inactive
same,Potency,OV90,inactive
same,Potency,PA-1,inactive
same,Potency,SKOV3,inactive
O=C(Nc1ccc(Cl)cc1)Nc1ccc(Cl)c(Cl)c1,Potency,MKL-1,18.8 µM (active)
same,Potency,MKL-2,5.96 µM (active)
same,Potency,UISO,10.6 µM (active)
same,Potency,WaGa,21.1 µM (active)
same,Potency,CASKI,inactive
CCN(CC)CCOc1ccc(/C(=C(\Cl)c2ccccc2)c2ccccc2)cc1,Potency,MKL-1,23.7 µM (active)
same,Potency,WaGa,26.6 µM (active)
same,Potency,CASKI,inactive
same,Potency,HeLa,inactive
same,Potency,JEG-3,inactive
same,Potency,OV90,14.1 µM (active)
CCCCCC(=O)O[C@]1(C(C)=O)CC[C@H]2[C@@H]3CCC4=CC(=O)CC[C@]4(C)[C@H]3CC[C@@]21C,Potency,MCC-26,inactive
same,Potency,MKL-2,inactive
same,Potency,CAOV3,inactive
same,Potency,CASKI,inactive
same,Potency,Es-2,inactive
same,Potency,JEG-3,inactive
same,Potency,PA-1,inactive
O=C1NC(c2cccc([N+](=O)[O-])c2)=CCN1c1ccccc1O,Potency,C33A,inactive
same,Potency,CAOV3,inactive
same,Potency,Es-2,inactive
same,Potency,HeLa,inactive
same,Potency,OV90,inactive
same,Potency,PA-1,inactive
O=C1CC[C@H](C(=O)N2CCCCC2)N1,Potency,C33A,inactive
same,Potency,CAOV3,inactive
same,Potency,CASKI,inactive
same,Potency,Es-2,inactive
same,Potency,HeLa,inactive
same,Potency,Hek293T,inactive
same,Potency,JEG-3,inactive
same,Potency,OV90,inactive
same,Potency,PA-1,inactive
same,Potency,SKOV3,inactive
C[C@H](N)C(=O)N[C@@H](C)C(=O)NC1[C@H]2CN(c3nc4c(cc3F)c(=O)c(C(=O)O)cn4-c3ccc(F)cc3F)C[C@@H]12 (some centres not stated),Potency,MCC-13,inactive
same,Potency,MCC-26,inactive
same,Potency,C33A,inactive
same,Potency,CAOV3,inactive
same,Potency,CASKI,inactive
same,Potency,Es-2,inactive
same,Potency,HeLa,inactive
same,Potency,JEG-3,inactive
same,Potency,OV90,inactive
same,Potency,SKOV3,inactive
COc1c(N2C[C@@H]3CCCN[C@@H]3C2)c(F)cc2c(=O)c(C(=O)O)cn(C3CC3)c12,Potency,C33A,inactive
same,Potency,CAOV3,inactive
same,Potency,CASKI,inactive
same,Potency,Es-2,inactive
same,Potency,HeLa,inactive
same,Potency,Hek293T,inactive
same,Potency,JEG-3,inactive
same,Potency,OV90,inactive
same,Potency,PA-1,inactive
same,Potency,SKOV3,inactive
O=C(Nc1ccc(Cl)cc1)Nc1ccc(Cl)c(C(F)(F)F)c1,Potency,MKL-1,21.1 µM (active)
same,Potency,MKL-2,7.5 µM (active)
same,Potency,UISO,10.6 µM (active)
same,Potency,WaGa,26.6 µM (active)
same,Potency,C33A,17.8 µM (active)
same,Potency,Es-2,28.2 µM (active)
same,Potency,HeLa,14.1 µM (active)
same,Potency,Hek293T,14.1 µM (active)
same,Potency,JEG-3,inactive
same,Potency,OV90,25.1 µM (active)
CCCC(=O)c1cc(O)c(O)cc1O,Potency,MCC-13,inactive
same,Potency,MCC-26,inactive
same,Potency,MKL-2,27.3 µM (active)
same,Potency,C33A,inactive
same,Potency,CAOV3,inactive
same,Potency,CASKI,inactive
same,Potency,Es-2,inactive
same,Potency,HeLa,inactive
same,Potency,Hek293T,inactive
same,Potency,JEG-3,inactive
same,Potency,OV90,inactive
CC1CN(c2cc3c(cc2F)c(=O)c(C(=O)O)cn3-c2ccc(F)cc2F)CCN1 (configuration not stated),Potency,C33A,inactive
same,Potency,CAOV3,inactive
same,Potency,CASKI,inactive
same,Potency,Es-2,inactive
same,"activity change, negative = cytotoxicity",HeLa,5.19% [at 6.55 µM]
same,"activity change, negative = cytotoxicity",Hek293T,-5.43% [at 6.55 µM]
same,"activity change, negative = cytotoxicity",JEG-3,13.6% [at 6.55 µM]
same,"activity change, negative = cytotoxicity",OV90,18.6% [at 6.55 µM]
same,"activity change, negative = cytotoxicity",PA-1,6.96% [at 6.55 µM]
same,"activity change, negative = cytotoxicity",SKOV3,-2.15% [at 6.55 µM]
CN1CC[C@H](c2c(O)cc(O)c3c(=O)cc(-c4ccccc4Cl)oc23)[C@H](O)C1,Potency,UISO,0.473 µM (active)
same,Potency,C33A,1.26 µM (active)
same,Potency,CASKI,0.708 µM (active)
same,Potency,Es-2,0.708 µM (active)
same,Potency,HeLa,0.794 µM (active)
same,Potency,JEG-3,inactive
same,Potency,PA-1,0.447 µM (active)
Cc1cc(OCCOCC[N+](C)(C)Cc2ccccc2)ccc1C(C)(C)CC(C)(C)C,Potency,UISO,4.22 µM (active)
same,Potency,Es-2,inactive
same,Potency,HeLa,inactive
same,Potency,JEG-3,inactive
Clc1ccc2c(c1)N=C(N1CCNCC1)c1ccccc1N2,Potency,C33A,inactive
same,Potency,CAOV3,inactive
same,Potency,CASKI,inactive
same,Potency,Es-2,inactive
same,Potency,HeLa,inactive
same,Potency,Hek293T,inactive
same,Potency,JEG-3,inactive
same,Potency,PA-1,inactive
